Screening data: PubChem, National Center for Advancing Translational Sciences (NCATS)
HCMV inh: inhibitors of human cytomegalovirus. HFF cells, HCMV-luciferase reporter, 72 h; hits give low values. actives 4.5% (n = 410,000). activity change, negative = inhibition, % at 57.5 µM; in the data active = activity change below about -60%; inconclusive = no clear call, values can overlap the other calls; inactive = above about -39%
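Screen run at 2 compound doses on HFFs infected with reporter HCMV, MOI 1 PFU/cell. Luciferase activity from cell lysates at 72 h post infection gave inhibition relative to buffer-only and Salinomycin wells.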
FMDV antiviral: blocks foot and mouth disease virus | FMDV antiviral cell-based qHTS | actives 1.2% (n = 410,000) | Potency, µM (titrated, usually from 57.9 µM), inactives show at the highest dose activity change, negative = inhibition, hits mostly inhibitors; calls by dose curve; tested in HEK293T cells; also: read-out not given here; potency is read from the fitted curve at half-maximal effect; nearly all actives have a fitted effect of over 45% in size
HCV inhibitor: blocks hepatitis C virus; Huh7.5.1 HCVcc-Cre infection, luciferase reporter, 44 h; Potency, µM (titrated, usually from 41.8 µM), for inactives: top-dose activity change, negative = inhibition, hits mostly inhibitors; actives 3.4% (n = 340,000); AID 651820; active = well fitted inhibition curve with a large enough effect; inconclusive = small, poorly fitted or top-dose-only effect, or another doubt; inactive = no such curve, though single readings can be large or run the other way; also: potency is read from the fitted curve at half-maximal effect
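Luciferase read-out (15 sec integration) after a 15 min room-temperature substrate step quantifies HCVcc-Cre infection. Cells, 1,000 per well, had compound added 4 h post-plating, then virus at ~0.5 moi, and were cultured 44 h.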
LASV entry inh: inhibitors of Lassa virus binding or cell entry; Lassa virus pseudotype entry inhibition, cell reporter; Potency, µM (titrated, usually from 37.9 µM), for the others: at the top dose activity change, negative = inhibition, most hits filed as inhibitors; actives 1.2% (n = 300,000); calls by dose curve; tested in HEK293 cells; also: potency is read from the fitted curve at half-maximal effect; nearly all actives have a fitted effect of over 50% in size
Marburg entry inh: inhibitors of Marburg virus binding or cell entry. Marburg virus pseudotyped entry inhibition, cell reporter. actives 1.8% (n = 300,000). Potency, µM (titrated, usually from 37.8 µM), for the others: top-dose activity change, negative = inhibition, usual class: inhibitors. AID 540276; calls by dose curve; tested in HEK293 cells; also: potency is read from the fitted curve at half-maximal effect
An asterisk follows results filed as active; ? = inconclusive; nt = no result given; + = active, no number; ! = not confirmed by another sample; [ ] = remark or other dose. Most compounds without a hit are left out; they make up all but 7.9% or so of the library. % is scaled to controls: 0 for no effect and ±100 for the full control effect.

SMILES	HCMV inh	FMDV antiviral	HCV inhibitor	LASV entry inh	Marburg entry inh
CCN1CCCC1CNC(=O)c1cc2c(C)nc3ccccc3c2o1 (configuration not stated)	-16	-16%	?	8%	-36%
COc1cc2c(cc1OC)C1=NC(=O)CN1C(SCc1ccccc1C)=N2	?	-23%	?	-15%	?
CN(NC(=O)c1cccc(Cl)c1)c1nc(-c2ccccc2)nnc1C(F)(F)F	-5	?	-27%	?	-20%[46.1 µM]
CC(NC(=O)CN(c1cccc(C(F)(F)F)c1)S(=O)(=O)c1ccc(Cl)c([N+](=O)[O-])c1)c1ccccc1 (configuration not stated)	46	?	?	?	?
COCCn1nnnc1C(c1ccccn1)N1CCN(c2cccc(C)c2C)CC1 (configuration not stated)	-6	?	1%	-28%	-25%
Cc1oc2c(c1C(=O)c1ccccc1)C(=O)C(=O)c1ccccc1-2	-103*	?	10µM*	10µM*	?
CCCCC(=O)c1c(O)c2ccccc2oc1=O	0	11%	-4%	4%	0%
COc1cc(C2c3cc4c(cc3OC(NCc3ccccc3)C2C)OCO4)cc(OC)c1OC (configuration not stated)	-80*	-18%	-9%	?	-28%
Cc1cccc(C)c1NC(=S)N1CCC(N(C)CC2CCCO2)CC1 (configuration not stated)	-13	-1%	21%	13%	18%
Cc1ccc(NC(=O)CN(C)C(=O)Cn2ncc(Cl)c(Cl)c2=O)cc1	-100*	0%	3.2µM*	16µM*	5µM*
CCNS(=O)(=O)c1ccc(NC(=S)N2CCc3ccccc32)cc1	16	-17%	-3%	-16%[46.1 µM]	29%[46.1 µM]
CC(C)Nc1nc(NC(C)C)nc(N(C)N)n1	14	-8%	5.6µM*	?	-26%
NC(=O)CC(NC(=O)Cc1cccc2ccccc12)c1ccc(NCc2ccc(F)cc2)c([N+](=O)[O-])c1 (configuration not stated)	-5	-20%	-12%	nt	nt
Cc1cc(N2CCN(C(=O)c3ccco3)CC2)n2nc(C)c(-c3ccccc3)c2n1	-22	?	3.5µM*!	-8%	-19%
COc1cc(NC(=O)c2cnc(N)s2)cc(C(=O)Nc2cccc(C(F)(F)F)c2)c1	-31	-2%	?	nt	nt
CCc1ccccc1NC(=O)Nc1nnc(N(CC)c2ccccc2)s1	-6	-5%	nt	-8%[46.1 µM]	-14%[46.1 µM]
Cc1ccc(S(=O)(=O)N(C)CCCC(=O)Nc2ccc(F)cc2)cc1	4	-21%	?	nt	nt
Cc1cc2c3c(c1)C(C)(c1ccccc1)CC(C)(C)N3C(=O)C21C(C#N)=C(N)OC2=C1C(=O)CC(C)(C)C2 (configuration not stated)	-72*	?	?	?	-27%
Cc1[nH]c2ccccc2c1C1=CCNCC1	-26	-2%	11µM*	-6%	-4%
COc1ccc2cc(C(=O)/C=C/c3cc(OC)c(OC)c(OC)c3)ccc2c1	-15	-10%	?	-30%[46.1 µM]	?
O=C(CSc1nc2ccc(Nc3nc(N4CCOCC4)nc(N4CCOCC4)n3)cc2s1)Nc1ccccc1Cl	nt	-18%	?	?	?
Cc1cc(N2CCCC2)nc2ccc(NC(=S)NCCCN3CCC(C)CC3)cc12	-88*	-15%	10µM*	?	?
CCC(=O)Nc1nc(C)c(-c2csc(Nc3cccc(O)c3)n2)s1	83	-14%	7.1µM*	nt	nt
CC1CCCC(NC(=O)COC(=O)c2ccc(N(C)C)cc2)C1C (configuration not stated)	4	-3%	2.8µM*	?	-1%
Cc1c(C(=O)N2CCC(Cc3ccccc3)CC2)sc2ncnc(NCc3ccccn3)c12	nt	-29%	nt	nt	nt
SMILES	HCMV inh	FMDV antiviral	HCV inhibitor	LASV entry inh	Marburg entry inh
CCC(=NCc1ccc2c(c1)OCO2)c1c(O)n(C)c(=O)n(C)c1=O	-66*	?	?	?	?
OC(COCc1ccc(Cl)cc1)CN1CCN(CC(O)COCc2ccc(Cl)cc2)CC1 (configuration not stated)	?	?	11µM*	?	?
CCCCN(CC)CCNC(=O)c1cc2c(C)nc3ccccc3c2o1	?	0%	6.3µM*	nt	nt
O=C1CC(c2ccc(F)cc2)CC2=C1C(c1ccc([N+](=O)[O-])o1)Nc1ccccc1N2 (configuration not stated)	-24	-3%	?	?	10µM*
CC1CCCCN1C(=O)c1ccc2c(c1)N(Cc1ccc(F)cc1)C(=O)c1ccccc1S2(=O)=O (configuration not stated)	-3	3%	nt	?	-2%[46.1 µM]
CC(C)c1ccc(/C=C(\c2nc3ccccc3[nH]2)S(=O)(=O)c2ccccc2)cc1	-101*	10µM*	13µM*	?	?
Cc1nn(-c2ccccc2)c2nc(N)c(C#N)c(-c3ccc(O)c(O)c3)c12	-62*	-21%	11µM*	?	?
Cc1cc(C(=O)O)ccc1[C@H](N)C(=O)O	nt	-5%	nt	nt	nt
COc1cccc(CN2CCC(C(=O)Nc3ccc(-c4cccc(C)c4)cc3)CC2)c1O	-13	?	10µM*	nt	nt
COc1ccc([C@H]2Cc3cc(O)cc(O)c3C(=O)O2)cc1O	-102*	-3%	13%	nt	nt
CCCc1nc(SCC(=O)Nc2ccc(N3CCOCC3)cc2)c2ccccc2n1	-24	?	-15%	13%	0.71µM*
COc1cc(N2CCN(C(C)C)CC2)ccc1Nc1nc(Nc2cccc3ncccc23)c2cc[nH]c2n1	nt	nt	nt	20µM*	nt
O=C(NC(=S)Nc1ccc(N2CCCCC2)c(Cl)c1)c1ccc2c(c1)OCCO2	-63*	?	3.5µM*	?	1.4µM*
CCn1cc(SCC(=O)NCc2ccc3c(c2)OCO3)c2ccccc21	26	5%	10µM*	nt	nt
CC(=O)c1ccc(N2CCN(S(=O)(=O)c3ccc4c(c3)CC(C)N4C(=O)C3CC3)CC2)cc1 (configuration not stated)	-14	?	3.5µM*	nt	nt
COc1ccc(C2CC(c3cccs3)=NN2C(=O)CCl)cc1OC (configuration not stated)	-97*	?	?	?	?
O=C(Nc1ccncc1)c1cccc(S(=O)(=O)N2CCN(c3ccc(F)cc3)CC2)c1	-71*	20µM*	?	?	?
Cn1cc(-c2cc3cnc(Nc4ccc5c(c4)OCO5)cc3n2C)cn1	-7	nt	nt	nt	nt
COc1cc(/C=C/C(=O)N2CCC=CC2=O)cc(OC)c1OC	-97*	?	32µM*	nt	nt
CCN(CC)c1ccc(C(=O)OCC(=O)NC2CCCCC2C)cc1 (configuration not stated)	-10	-21%	-23%	-21%	-3%[46.1 µM]
O=C(NCc1ccc(Cl)cc1)N1CCN(Cc2ccccc2)CC1	-93*	-9%	?	nt	nt
Cc1ccc2nc(Cl)c3cc(C(=O)N(CCN(C)C)Cc4ccco4)sc3c2c1	?	-18%	?	-27%	?
